Reference: PubChem BioAssay AID1076 (NMMLSC, 2008)

Test: LNCaP cell loss by flow event count, confirmation, cytotoxicity control for prostate differentiation activator project, single point (AID 1076);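 also: counts scatter-gated live cells after medium removal discards detached dead cells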
Settings: flow cytometry event count, 4 d, event count, at 10 µM, stronger effect = lower value

Row | Compound | cell event count
1 | COc1ccccc1N1CCN(Cc2cc(Br)c(O)c3ncccc23)CC1 | 35.5
2 | COc1ccc(-c2coc3c(CN4CCCCC4)c(O)c(CN4CCCCC4)c(O)c3c2=O)cc1 | 63
3 | O=C(CCCCCn1c(=O)[nH]c2ccccc2c1=O)NCCCN1CCN(c2ccccc2F)CC1 | 336
4 | COc1ccc(N2CCN(CCCNC(=O)CCCn3c(=O)[nH]c4ccsc4c3=O)CC2)cc1 | 25.5
5 | COc1ccc(-c2cc(C(F)(F)F)nc(N3CCN(C)CC3)n2)cc1 | 102
6 | c1cncc(-c2nc3ccccc3o2)c1 | 89.5
7 | CCCS(=O)(=O)N1CCCC(C(=O)NCCCN2CCN(c3ccccc3F)CC2)C1 (stereo not drawn) | 168
8 | CCOC(=O)N1CCN(C(=O)Cc2ccc(-n3c(=O)[nH]c4ccccc4c3=O)cc2)CC1 | 265
9 | CCCS(=O)(=O)N1CCCC(C(=O)NCCCN2CCN(c3cccc(Cl)c3)CC2)C1 (stereo not drawn) | 114
10 | CCN1CCCC1CNC(=O)c1cc2c(-c3cccc(OC)c3)nn(C)c2s1 (stereo not drawn) | 81.5
11 | CCN1C(=O)OC2(CCCCC2)C1(C)O (stereo not drawn) | 174
12 | CCN(CC)CC(=O)Nc1ccc(-c2nc3cc(NC(=O)CN(CC)CC)ccc3o2)cc1 | 140
13 | CCN(CC)CCCNc1oc(-c2cccc(Cl)c2)nc1C#N | 227
14 | CCOC(=O)N1CCN(C(=O)CN(c2cccc(C(F)(F)F)c2)S(=O)(=O)c2ccccc2)CC1 | 395
15 | COc1ccc(-n2c3c(cc(C(=O)N4CCC(C)CC4)c2=O)C(=O)CC(C)(C)C3)cc1 | 93
16 | N#CC1=C(N)OC2=C(C(=O)CCC2)C1c1ccc(OC(=O)N2CCOCC2)cc1 (stereo not drawn) | 223
17 | O=S(=O)(Nc1cccc2ncccc12)c1cccs1 | 78.5
18 | Cn1c(C(=O)NCCN2CCN(c3ccccc3F)CC2)cc2c(=O)n(C)c3ccccc3c21 | 194
19 | Cc1oc(-c2cccc(Cl)c2)nc1CN1CCC(C(=O)NCc2ccco2)CC1 | 189

Row | Compound | cell event count
20 | C=CCn1c(=N)n(CC(O)COc2ccc(OC)cc2)c2ccccc21 (stereo not drawn) | 126
21 | COc1ccc(N2CCN(CCCNC(=O)c3cc4sccc4n3C)CC2)cc1 | 251
22 | O=C(Nc1cccc(Cl)c1)N1CCN(Cc2ccccc2)CC1 | 132
23 | COCCNC(=O)CC(NS(=O)(=O)c1ccc(NC(C)=O)cc1)C(C)C (stereo not drawn) | 62
24 | COc1ccc(NC(=O)NCCCN2CCN(c3cc(C)ccc3C)CC2)cc1 | 102
25 | COc1ccc(-n2nnnc2SCC(=O)c2ccc(O)c(O)c2)cc1 | 205
26 | CCOC(=O)c1[nH]c(C)c(C(=O)N2CCc3ccccc32)c1C | 67
27 | CCCCC(=O)NCCc1ccc(S(N)(=O)=O)cc1 | 92.5
28 | CCc1ccc(-c2nc(CN3CCCC(C(=O)O)C3)c(C)o2)cc1 (stereo not drawn) | 123
29 | Cc1oc(-c2ccc(Cl)cc2)nc1CN1CCC(C(=O)NCCCN2CCCC2=O)CC1 | 115
30 | CN1CCN(c2oc(COc3ccc(-c4ccccc4)cc3)nc2C#N)CC1 | 174
31 | Cc1oc(-c2ccc(Cl)cc2)nc1CN1CCCC(C(=O)NCc2cccnc2)C1 (stereo not drawn) | 67
32 | CCN1C=C(Cc2cccs2)C2=C(C1)C(c1cccs1)C(C#N)=C(N)O2 (stereo not drawn) | 200
33 | Cc1oc(-c2ccccc2F)nc1CN1CCC(C(=O)NCc2cccs2)CC1 | 214
34 | CN(C)CCCN1c2ccccc2CCc2ccc(Cl)cc21 | 74
35 | CN1CCN(c2cc3c(c4c2[nH]c2ccccc24)C(=O)CC(C)(C)C3)CC1 | 231
36 | CCCN(CCC)CCNC(=O)C1CCN(Cc2nc(-c3ccc(Cl)cc3)oc2C)CC1 | 120
37 | CC1=C(n2nnc3ccccc32)C(c2ccccc2)C(C#N)=C(N)O1 (stereo not drawn) | 97.5
38 | COc1ccc(-c2noc(CCC(=O)NCCCN3CCC(C)CC3)n2)cc1 | 136
